Reference: PMC7819943, “Rice protein-binding microarrays: a tool to detect cis-acting elements near promoter regions in rice”
Whole data set: some 68,000 sequences, median “fluorescence intensity (a.u.)” near 9,100, cut for the highest 2% near 16,000. Only a selection was taken, and the highest values are over-represented in it overall.

Biological target: OsWRKY34 (Oryza sativa, UniProt Q0JBA9 1-250)
Experiment: protein-binding microarray (RPBM); PBS, 2% BSA, 51.3 ng/ul salmon testes DNA, 50 uM zinc acetate, 200 nM TF, 25 C, 1 h; high values mean tight binding
Conditions: protein: recombinant; tags: N-terminal polyhistidine and DsRed monomer fusion (pET32a); label: CyDye5-dUTP incorporated in the synthesized complementary strand; 3' TTTTT single-stranded linker to array surface; dsDNA, one strand shown
Method in brief: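 A custom Agilent array was converted to double-stranded form by primer extension with Cy5-dUTP and blocked with 2% BSA. Protein at 200 nM in PBS with 2% BSA, salmon testes DNA and 50 µM zinc acetate was applied for 1 h at 25 °C, followed by washing. The proteins were polyhistidine–DsRed N-terminal fusions of transcription factors, expressed in E. coli BL21-CodonPlus and Ni–NTA-purified. The binding signal is per-feature fluorescence intensity (arbitrary units) from an Axon 4000B scanner.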

Sequence of OsWRKY34 (Q0JBA9 entry or part of it): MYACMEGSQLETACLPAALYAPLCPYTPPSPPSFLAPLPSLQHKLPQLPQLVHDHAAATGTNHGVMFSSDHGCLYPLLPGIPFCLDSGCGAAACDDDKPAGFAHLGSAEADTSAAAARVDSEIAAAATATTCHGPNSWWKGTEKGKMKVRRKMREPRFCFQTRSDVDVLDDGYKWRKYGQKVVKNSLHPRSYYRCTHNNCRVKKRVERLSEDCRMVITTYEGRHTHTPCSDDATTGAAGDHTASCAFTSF

Sequence | binding signal
ATGTTTTTATGCTGCATTCCCCATGTGTGTTTCCTTCTAACGGAGTCACCTAGTGCAG | 19600 fluorescence intensity (a.u.)
CGCCATCACTGCCAAGCTCGCCGGCTACATCGCCCGCGCCCGGAGTCACCTAGTGCAG | 8040 fluorescence intensity (a.u.)
CTAACACATTCATCACATGATTAAAATTTTATTATTTATACGGAGTCACCTAGTGCAG | 8510 fluorescence intensity (a.u.)
TCAACACAGCAACGTTTCACTTTCATATCATCTGATTATTCGGAGTCACCTAGTGCAG | 8470 fluorescence intensity (a.u.)
AGTGGTGCATTCTGTTTTTTTATATATTATTATTTGTTTACGGAGTCACCTAGTGCAG | 9050 fluorescence intensity (a.u.)
CCTCACCGATGGATTTTTTAGCCCGATCCTACCCCTCCTACGGAGTCACCTAGTGCAG | 10500 fluorescence intensity (a.u.)
TACTGTATAGTTGTTACAACTTCCTTTTTAATTATTCAATCGGAGTCACCTAGTGCAG | 8060 fluorescence intensity (a.u.)
CGTTCTCTGTCTGTCCCGCACTCCCGCCTTTTGCCAAAGCCGGAGTCACCTAGTGCAG | 9610 fluorescence intensity (a.u.)
TATATTGTCTGTTTTCTCTTGAATCTTTCCTATCCAGTAGCGGAGTCACCTAGTGCAG | 8490 fluorescence intensity (a.u.)
CGGTTGACTTTTTTTTTCTAATAAGCCAAAACGGCTTATTCGGAGTCACCTAGTGCAG | 18800 fluorescence intensity (a.u.)
TTGTACACTTATGATTTCCTATTTTTGCATATGATTTTGTCGGAGTCACCTAGTGCAG | 8050 fluorescence intensity (a.u.)
AATTTTTTTTCAGCTGATCGCCACTTTATTCTTTTCATACCGGAGTCACCTAGTGCAG | 10200 fluorescence intensity (a.u.)
GGTGGTCGGGGCTCTGACGCGGCGGGGCGGCGGAGGTGGTCGGAGTCACCTAGTGCAG | 10800 fluorescence intensity (a.u.)
GCTGCCTATTCCATACAAATTTCGTAGGTTCATTTCCAACCGGAGTCACCTAGTGCAG | 10000 fluorescence intensity (a.u.)
TGGGGTTGGTTTGGTTTGGAGTACATCGAGATTCGAGAGACGGAGTCACCTAGTGCAG | 19900 fluorescence intensity (a.u.)
GGTGGTTGGCGCGCGTTTTCTTGTGTGGTTTTTTGTGTCGCGGAGTCACCTAGTGCAG | 14200 fluorescence intensity (a.u.)
CCGCTCCGTTTTGTGTCGTTTTGTGTATTTTCTCCACTCACGGAGTCACCTAGTGCAG | 17400 fluorescence intensity (a.u.)
CATTGTTTTCTAATATTCGGCCATGGCTTTTGACATTTTACGGAGTCACCTAGTGCAG | 8430 fluorescence intensity (a.u.)
CCCACATTTTTTCTTCTCACTTATATGTGGGTCCCATAATCGGAGTCACCTAGTGCAG | 8640 fluorescence intensity (a.u.)
CTCCGTCCCTCCGTACCAGTTTAAATGCAGCCGTGGATTCCGGAGTCACCTAGTGCAG | 8360 fluorescence intensity (a.u.)
CACTAATTTTGCCTTTGTGCCTTTTACTATTGCGCATCACCGGAGTCACCTAGTGCAG | 10200 fluorescence intensity (a.u.)

Sequence | binding signal
CCCTGGTTTCCGTGTCCAATGTTTGACCGTCCGTCTTATTCGGAGTCACCTAGTGCAG | 10200 fluorescence intensity (a.u.)
GCCGCCGCCTCGCTCCCCATGGCGTCCGTACACTCCGGCGCGGAGTCACCTAGTGCAG | 10300 fluorescence intensity (a.u.)
CTTCTACTGCGTCGACTTGGAATTTTGCCGAATCTTTTTTCGGAGTCACCTAGTGCAG | 10400 fluorescence intensity (a.u.)
TTGTGTGTGCGTTTGTGATTGCGTCGGTCGGTTTCAGTTCCGGAGTCACCTAGTGCAG | 17500 fluorescence intensity (a.u.)
GGATTTTAAGTTTTTACTTGCACTGTTTGACCATTCGTCTCGGAGTCACCTAGTGCAG | 9200 fluorescence intensity (a.u.)
TTCGGGTTTTTTTTTTGTTTATTTTGTCTTTCGCTTTTCACGGAGTCACCTAGTGCAG | 14900 fluorescence intensity (a.u.)
TCTTCATTTCCGTGTTCAGCAGCTTTGCAATAATTTCTATCGGAGTCACCTAGTGCAG | 11900 fluorescence intensity (a.u.)
TTTTCTCATATGTTTGACCATTCGTCTTATTCAAAAAATTCGGAGTCACCTAGTGCAG | 9000 fluorescence intensity (a.u.)
AACTTGCGAAAATTTGACTATCAATTAGCTGGGCGATTGACGGAGTCACCTAGTGCAG | 32700 fluorescence intensity (a.u.)
GGAGGAGAGAGGGGTGGGGTTTGTGGTGTCGTCGTCCATGCGGAGTCACCTAGTGCAG | 11700 fluorescence intensity (a.u.)
TGCGCCATCTTTTGTCGTCCCGAGGGGATGGGCGGGGTTGCGGAGTCACCTAGTGCAG | 16400 fluorescence intensity (a.u.)
AGCCACGACCCAATCTTCGCTGCGGTTGACTTTAAATTAACGGAGTCACCTAGTGCAG | 9760 fluorescence intensity (a.u.)
ACTCACTTCAAAATTTTCACATCCTCTCTCATCATTTTTTCGGAGTCACCTAGTGCAG | 11100 fluorescence intensity (a.u.)
AAACGTATGGCTGCTCTCTCTCTGCTGATGATCTCTCTCTCGGAGTCACCTAGTGCAG | 8180 fluorescence intensity (a.u.)
GGCCTCGTCTCCTACCTCGCCGACCCCGACCCCGACCACGCGGAGTCACCTAGTGCAG | 8440 fluorescence intensity (a.u.)
TTTCGGTTTTGCTACTTCACATGCGCATATTTTTGGAGGGCGGAGTCACCTAGTGCAG | 9330 fluorescence intensity (a.u.)
CGGCGGCGGAGGAGGAGGAGGAGGAGGGCGCGGGGCGGCGCGGAGTCACCTAGTGCAG | 21700 fluorescence intensity (a.u.)
CGTTGATTTGGTTTGGGTTAGTTATGGGTTTGATTTTTTTCGGAGTCACCTAGTGCAG | 20600 fluorescence intensity (a.u.)
TGTAGTTGTGAGTGTATTCGTTTGTACTGTTTTTTTTATACGGAGTCACCTAGTGCAG | 11900 fluorescence intensity (a.u.)
ACTCTCCCGTTATTGCCGCCACCGGACCGCTAGCTCCGCACGGAGTCACCTAGTGCAG | 9570 fluorescence intensity (a.u.)
TCCATCCCATTCCCGCCATCTCTGCATCTTCTTCTTCTTCCGGAGTCACCTAGTGCAG | 9910 fluorescence intensity (a.u.)

Sequence | binding signal
CATATGTTTGACCATTCGTCTTATTCAAAAATTTTATTCACGGAGTCACCTAGTGCAG | 9660 fluorescence intensity (a.u.)
CTCTGACTCTCTGTTCCAATTCCCACACGTTTCTCTCGCGCGGAGTCACCTAGTGCAG | 14800 fluorescence intensity (a.u.)
AACTTTCTCCCACCGGCCACCGCGCGTCTCTTGCCACGACCGGAGTCACCTAGTGCAG | 12200 fluorescence intensity (a.u.)
AAAGCCTGTGGCCACATCTTATCTTTTCCATCCTTTGCATCGGAGTCACCTAGTGCAG | 8040 fluorescence intensity (a.u.)
CACCAGCATCCTCGCACGGTCGCGACCCCTCCCGCACCTCCGGAGTCACCTAGTGCAG | 8200 fluorescence intensity (a.u.)
TAGTACAATGGGTGCCCTCAACGGAATAAACCGCTATACCCGGAGTCACCTAGTGCAG | 37000 fluorescence intensity (a.u.)
AGAGATGGTAGTGGTAAAGCGGAGGAGGGGTGGGGTGTTGCGGAGTCACCTAGTGCAG | 16700 fluorescence intensity (a.u.)
TCTTCGTCGACACCACCCCAGCCGGTGTCCCCACGCGCTCCGGAGTCACCTAGTGCAG | 10100 fluorescence intensity (a.u.)
GCAATTGTTCAATATTTTTTTGTGTGTATGTGTTTTTTTTCGGAGTCACCTAGTGCAG | 18200 fluorescence intensity (a.u.)
TTGTAGTACTAGGTCGTATCTAATACTAGTTGATTTTTTACGGAGTCACCTAGTGCAG | 8190 fluorescence intensity (a.u.)
ACCAGTTAATGTACATTTGCAATTATATTTTGTTATTTTTCGGAGTCACCTAGTGCAG | 8230 fluorescence intensity (a.u.)
GTTGGTGTCCATCCGTTTCCGAGCCATTTTCATCCCTAATCGGAGTCACCTAGTGCAG | 11600 fluorescence intensity (a.u.)
ACAACTGACTTACCCTTTCTGACTTGCAGATCAATTTGTCCGGAGTCACCTAGTGCAG | 9050 fluorescence intensity (a.u.)
TTTTGTGTATGTTTCGGTGGGAATTTGAGGGTTGTGTTTTCGGAGTCACCTAGTGCAG | 14200 fluorescence intensity (a.u.)
CCTCGACCTCTCGCTACTCCAGGCGCCGCCCCATCAGATGCGGAGTCACCTAGTGCAG | 8200 fluorescence intensity (a.u.)
TCTGCTTCACTGTATTTTTGTCCAACAATTCCATGACATGCGGAGTCACCTAGTGCAG | 8550 fluorescence intensity (a.u.)
TTTGTCCTGGGCTTCTTTCGGCCCAATCTCTCTCCCGTCGCGGAGTCACCTAGTGCAG | 11100 fluorescence intensity (a.u.)
GGGGTGGAATTGTGTTGGGTTTCTTTGGTTGAGGAGAGAGCGGAGTCACCTAGTGCAG | 16000 fluorescence intensity (a.u.)
GGTTTCTTCTCATTCTTCTTTTTTTCCTTTTTTCTACACGCGGAGTCACCTAGTGCAG | 14000 fluorescence intensity (a.u.)
CCCTCCGTTTCAAAATGTTTGATACCGTTGACTTTTTAGCCGGAGTCACCTAGTGCAG | 21200 fluorescence intensity (a.u.)
TACAAGCCCGTTGCCATCTCTACTCCGGCCTCCTAGTCCTCGGAGTCACCTAGTGCAG | 9760 fluorescence intensity (a.u.)

Sequence | binding signal
TTTGTCACGCGAATACTGTATTGTAGGGTGGGGTTCACTGCGGAGTCACCTAGTGCAG | 12100 fluorescence intensity (a.u.)
AAAACATGGTACAAATGCATACGCTCACACATGCACACTCCGGAGTCACCTAGTGCAG | 8300 fluorescence intensity (a.u.)
CTTTTCCATTTCCATGCATTCTTTGATCATCAAGTGATCACGGAGTCACCTAGTGCAG | 12100 fluorescence intensity (a.u.)
CAGCTATCGTTATTCTGAAGATCCACCAAGCACAATCTTACGGAGTCACCTAGTGCAG | 8280 fluorescence intensity (a.u.)
GGGGTAATTTCTCTGTGTTTTGAGTTGAGGGAGATAATTCCGGAGTCACCTAGTGCAG | 16900 fluorescence intensity (a.u.)
GGGCCCCAGTCAGGGTGCGGGGCCACGGAGGGGTCGGGGACGGAGTCACCTAGTGCAG | 9260 fluorescence intensity (a.u.)
TTAATGTATGACGCCGTTGACTTTTTAATAAACGTTTGACCGGAGTCACCTAGTGCAG | 40900 fluorescence intensity (a.u.)
CCTTGACCGTTCCCAGAAAGGTTGACCGTTGTCCGTCACTCGGAGTCACCTAGTGCAG | 9240 fluorescence intensity (a.u.)
AAATACAACTTTGACTTTTTGTTTCTTTAAAAATATTTATCGGAGTCACCTAGTGCAG | 9920 fluorescence intensity (a.u.)
TCGGTACTCTTGCTGAAGCAATCCTTTCTTCCTTGCCTAACGGAGTCACCTAGTGCAG | 9140 fluorescence intensity (a.u.)
CCTCGTTCTTCTTCTTCTCTCTCTGGTTTTACATTTTTACCGGAGTCACCTAGTGCAG | 10300 fluorescence intensity (a.u.)
TGATTTGCGCGAGGGTTTGGTTTGGTTTGGTTTGAGTCGACGGAGTCACCTAGTGCAG | 19200 fluorescence intensity (a.u.)
AATTTTGACTTTTTCTTGACTAATTAGGCCATCCGATGGGCGGAGTCACCTAGTGCAG | 17800 fluorescence intensity (a.u.)
GGTTTCGGTTAACTTTTGTGCACACTCGCCAGTGAGAGTTCGGAGTCACCTAGTGCAG | 12300 fluorescence intensity (a.u.)
GCCTTCATCATATTCCCAGCTGGTAACTCTATCCATTGACCGGAGTCACCTAGTGCAG | 16400 fluorescence intensity (a.u.)
TGACTTTTTTAAATATGTTTGACCGTTCGTCTTATTGAAACGGAGTCACCTAGTGCAG | 8190 fluorescence intensity (a.u.)
ATGAACTTAGTTGTTTTTTTTTGGGTTTTACTTGCATAATCGGAGTCACCTAGTGCAG | 8220 fluorescence intensity (a.u.)
CCCCGCCGTCCGCGCCGACCGCGACCTGCGCTACGCCGCCCGGAGTCACCTAGTGCAG | 8450 fluorescence intensity (a.u.)
TTCTTTTCTTTTTTTCTTTGCGGGGATTTCATATAGGATTCGGAGTCACCTAGTGCAG | 8510 fluorescence intensity (a.u.)
AACATTTATTTCCATATCTTCATATATGGTTCCATATGAACGGAGTCACCTAGTGCAG | 8400 fluorescence intensity (a.u.)
AATGTTCAAAATTGTGCAATCAAGGTCTTACGGCAGTATACGGAGTCACCTAGTGCAG | 8120 fluorescence intensity (a.u.)
